# Screening data deposited in PubChem BioAssay by several laboratories.
# An excerpt weighted towards active compounds, which were near 2% of everything screened.
# PAX8 reporter – inhibitors of PAX8 transcriptional activity in RMG-I cells | RMG-I TPO-luciferase reporter, SteadyGlo, 24 h | inhibition, % at 12.6 µM | hit rate 1.2% among 360,000 | AID 652154;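 active means mean replicate inhibition at least 60% with every replicate also reaching 60%; inconclusive means only one of the two criteria is met; inactive means mean below 60% and not all replicates reaching 60%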;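 further: luciferase light reporting Pax8 driven TPO promoter activity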
# EWS-Fli inh – EWS/Fli transcriptional activity inhibition. A673 NR0B1-luciferase reporter, viability-normalised. inhibition, % at 12.6 µM. hit rate 0.67% among 350,000. AID 651661;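 active means mean inhibition of at least 50% after viability correction, with every replicate also passing that limit; inconclusive means mean reaches 50% but only one of two replicates passes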;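 further: firefly luciferase signal divided by Alamar Blue viability fluorescence both relative to DMSO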
# LGR2 antag – Drosophila LGR2 receptor signaling inhibition; HEK293 LGR2, CRE-luciferase, bursicon-stimulated, 4 h; inhibition, % at 9.99 µM; hit rate 0.35% among 380,000;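 active means drop in luminescence signal, shown as inhibition above about 50% in the replicate tests, limit read from the data, passing the limit was not always enough; inconclusive means probably only some replicates passing the limit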;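 further: agonist challenge used bursicon conditioned medium at about half maximal strength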
# CF NFkB block – cystic fibrosis NF-kB activation inhibition | hit rate 0.86% among 360,000 | KKLEB NF-kB-GFP reporter, PAF-induced, GFP fluorescence overnight | inhibition, % at 5 µM | AID 588850;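 active means at least 50% inhibition at 5 µM, scaled per plate between neutral and stimulator controls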;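 further: PAF is a Pseudomonas aeruginosa culture filtrate used as stimulus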
# KKLEB tox – CF airway cell cytotoxicity counter-screen; AID 602141; activity change (cytotoxicity), % at 5 µM; hit rate 0.36% among 360,000; KKLEB CF airway cells viability, ATPlite luminescence, overnight; hits give low values; cells stimulated with P. aeruginosa culture filtrate;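 active means corrected activity change at or below -50% at 5 µM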
# Shn3 3UTR inh – reduces Shn3 3'UTR luciferase signal in osteoblasts. hit rate 0.52% among 360,000. inhibition, % at 12.5 µM. Clone20 osteoblast Shn3 3'UTR firefly luciferase, 24 h;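 active means mean inhibition of at least 75% with every replicate also reaching 75%; inconclusive means mean inhibition at least 75% but some replicate below; inactive means mean inhibition below 75%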
# A number is an active result; - = inactive; ? = inconclusive; . = no result given.
SMILES,PAX8 reporter,EWS-Fli inh,LGR2 antag,CF NFkB block,KKLEB tox,Shn3 3UTR inh
C[C@@H]1CN([C@@H](C)CO)C(=O)c2c(c3ccccc3n2C)-c2ccccc2CO[C@@H]1CN(C)S(=O)(=O)c1cccc(F)c1,-,-,-,.,.,.
C[C@@H]1CN([C@H](C)CO)C(=O)c2cc(NC(=O)Nc3ccc(F)cc3)ccc2O[C@@H](C)CCCCO[C@H]1CN(C)C(=O)Nc1ccc(F)cc1,86,-,-,.,.,.
COC(=O)c1cc(C)nc2c1C(=O)C(=O)C=C2N1CCOCC1,105.7,73.5,59.7,88.3,-58.1,98.9
Cc1ccc(S(=O)(=O)N(C)C[C@@H]2OCCCC[C@H](C)Oc3ccc(NS(=O)(=O)c4ccc(F)cc4)cc3C(=O)N([C@H](C)CO)C[C@@H]2C)cc1,70,-,-,.,.,.
CC(=O)NCCNc1nc(NC(C)C)nc2cc(-c3ccccc3)sc12,-,-,-,-,-,-
C=CCC[C@H](Cc1ccc(F)cc1)C(=O)OC[C@H](Cc1c[nH]c2ccccc12)NC(=O)[C@@H](CC=C)CC(=O)N[C@@H](CO)Cc1ccccc1,-,-,-,-,-,-
Oc1ccc(/C=C/c2ccc3ccccc3n2)cc1,-,79,96,-,-,-
O=C(CN1C(=O)c2ccccc2S1(=O)=O)c1ccc(Cl)cc1Cl,112,.,103,-,-,-
CC1(C)CC(=O)C2=C(C1)Oc1nc3ccccc3cc1C2C(C#N)C#N (stereo unspecified),.,.,.,64,-,-
CC(C)CC#Cc1ccc2c(c1)O[C@@H](CN(C)Cc1ccncc1)[C@H](C)CN([C@H](C)CO)S2(=O)=O,92,-,-,.,.,.
O=C(C1=C[C@H](c2ccc(Br)cc2)C[C@H](OCc2ccc(CO)cc2)O1)N1CCCCCCC1,-,-,.,.,.,.
O=C1C=CC(=O)N1c1ccccc1N1C(=O)C=CC1=O,?,-,-,61,-,94
Cc1ccc(S(=O)(=O)Nc2cccc(-c3ccc4nncn4n3)c2)cc1,-,57.0,-,-,-,-
Cc1cccc(S(=O)(=O)N2CC[C@@H]3[C@H](CO)N(C)c4ccc(-c5ccc(C#N)cc5)cc4[C@@H]32)c1,89.3,-,-,.,.,.
CCCOc1ccc(C(=O)c2ccccc2C(=O)OC2CCOC2=O)cc1OCCC (stereo unspecified),-,-,-,-,-,-
O=C(O)c1ccc(COc2ccc(CO)cc2Cl)cc1,.,.,.,-,-,-
COc1ccc(S(=O)(=O)Nc2ccc3c(c2)C(=O)N([C@H](C)CO)C[C@H](C)[C@@H](CN(C)Cc2ccc(C(F)(F)F)cc2)OCCCC[C@@H](C)O3)cc1,-,-,-,.,.,.
C[C@H](CO)N1C[C@H](C)[C@H](CN(C)Cc2ccc(C(F)(F)F)cc2)OCCCC[C@H](C)Oc2ccc(NS(=O)(=O)c3ccc(F)cc3)cc2C1=O,106.1,73.3,-,.,.,.
O=C(Nc1ccc(F)cc1)N1C[C@H]2[C@@H](c3ccccc31)[C@H](CO)N2C(=O)c1ccccn1,-,-,-,.,.,.
COc1ccccc1NC(=O)c1nc(S(=O)(=O)Cc2ccccc2)ncc1Cl,130,59,-,83,-85,99
CC(C)(C)c1cc(C(c2cccnc2)N2CCN(CCO)CC2)cc(C(C)(C)C)c1O (stereo unspecified),.,-,-,-,-,97
O=C(C[C@H]1C[C@@H]2c3cc(NC(=O)c4ccc5c(c4)OCO5)ccc3O[C@@H]2[C@H](CO)O1)NCc1ccccn1,-,-,-,.,.,.
CC(=O)N1N=C(c2ccco2)CC1c1cccs1 (stereo unspecified),.,.,.,-,-,-
CCCC#Cc1ccc2c(c1)O[C@@H](CN(C)Cc1ccc3c(c1)OCO3)[C@H](C)CN([C@H](C)CO)S2(=O)=O,.,-,-,.,.,.
Cc1cc(/C=N/NC(=O)C(=O)N2CCCC2)c(C)n1-c1cccc(Br)c1,.,.,.,-,-,-
SMILES,PAX8 reporter,EWS-Fli inh,LGR2 antag,CF NFkB block,KKLEB tox,Shn3 3UTR inh
O=C1NC(=Nc2ccccc2Cl)S/C1=C\c1ccc(C(=O)O)cc1,-,-,-,-,-,-
O[C@@H]1[C@@H](O)C=C2CCN3Cc4cc5c(cc4[C@H]1C23)OCO5 (stereo partly specified),102,-,88,57,-,-
COc1cc(-c2cc(C(=O)N3CCN(c4ccccn4)CC3)c3ccccc3n2)cc(OC)c1OC,-,.,.,-,-,-
C/C=C/c1ccc([C@@H]2[C@@H](C#N)N(C(=O)CN3CCOCC3)[C@H]2CO)cc1,-,-,-,.,.,.
O=C(CCc1ccccc1)Nc1ccnn1C1CCN(C/C=C/c2ccccc2)CC1,-,-,-,-,-,-
CC(C)CC#Cc1ccc2c(c1)O[C@@H](CN(C)Cc1ccccn1)[C@H](C)CN([C@H](C)CO)S2(=O)=O,72,-,-,.,.,.
Cc1ccc(S(=O)(=O)Nc2ccc3c(c2)C(=O)N([C@H](C)CO)C[C@H](C)[C@H](CN(C)S(=O)(=O)c2ccc(F)cc2)OCCCC[C@H](C)O3)cc1,68,-,-,.,.,.
COc1ccc(F)cc1-c1cc(NC(C)=O)c2ncc(-c3cc(OC)c(OC)c(OC)c3)n2c1,.,-,-,-,-,-
C[C@@H]1CN([C@@H](C)CO)C(=O)Cc2cc(NC(=O)C3CC3)ccc2O[C@H]1CN(C)Cc1ccc(-c2ccccc2)cc1,91,-,-,.,.,.
CC(=O)N1CCCCN2[C@@H](CO)[C@H](c3ccc(-c4cccc(C)c4)cc3)[C@@H]2C1,-,-,-,.,.,.
COC(=O)[C@]12C[C@H](CC(=O)NCc3cccc4ccccc34)C(=O)N(Cc3ccc4c(c3)OCO4)C1=C[C@H](C(C)(C)C)O[C@@H]2C,-,-,-,.,.,.
O=[N+]([O-])c1ccc(Cl)cc1C=NNc1ccccn1,-,-,-,-,-,-
COc1ccc2c3c(n(C)c2c1)[C@H](CO)NCC31CN(C(=O)CC2CC2)C1,-,-,-,.,.,.
COc1ccc(OCc2cccc(C(=O)O)c2)cc1,.,.,.,-,-,93.6
CCC(=O)N(C)C[C@H]1Oc2cc(-c3ccc(F)cc3)ccc2S(=O)(=O)N([C@H](C)CO)C[C@@H]1C,.,-,-,.,.,.
C[C@H](CO)N1C[C@H](C)[C@@H](CN(C)S(C)(=O)=O)OCCCC[C@H](C)Oc2ccc(NS(=O)(=O)c3ccccc3)cc2C1=O,-,-,-,.,.,.
CCCN(CCC)S(=O)(=O)c1ccc(NC(=O)c2cc(C(=O)OC)cc([N+](=O)[O-])c2)cc1,66,.,.,-,-,-
COc1cccc(C(=O)Nc2nc3ccccc3s2)c1,-,-,-,-,-,-
CCOC(=O)c1ccc2nc(Nc3nc4ccc(F)cc4s3)sc2c1,-,80,-,-,-,-
CCC(=O)N1CC2(C1)CN(C(=O)Nc1ccc(F)cc1)[C@H](CO)c1c2c2ccc(OC)cc2n1C,.,-,-,.,.,.
